The list is not random: actives were taken first. Their share in the collection is about 17%.
TDP1 cell CPT = qHTS for Inhibitors of human tyrosyl-DNA phosphodiesterase 1 (TDP1): qHTS in cells in presence of CPT; chicken DT40 Tdp1-/-;hTDP1 cells + 20 nM CPT, ATP luminescence, 48 h; Potency, µM (highest dose often 46.2 µM), hits mostly inhibitors; 420,000 compounds, 12% hits; AID 686979, 2013; also: nearly all actives have a fitted effect of over 55% in size
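Cell growth measured by CellTiter-Glo luminescence after a minimum 48 h, 37 C compound exposure with 20 nM CPT in Tdp1-knockout DT40 cells stably expressing hTDP1, seeded 400/well; qHTS titration format.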
HT1080NT lethal = qHTS for induction of synthetic lethality in tumor cells producing 2HG: qHTS for the HT-1080-NT fibrosarcoma cell line; AID 686970, 2013; HT-1080-NT fibrosarcoma viability, CellTiter-Glo ATP luminescence, 48 h; 360,000 compounds, 1.6% hits; Potency, µM (doses to about 46.1 µM), usual class: cytotoxic;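 also: NT is the 2HG producing partner of a matched IDH1 knockdown line; nearly all actives have a fitted effect of over 55% in size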
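Viability of the 2HG-overproducing fibrosarcoma line after 48 hours of compound exposure at 37 degrees C was determined by luminescence with CellTiter-Glo, and concentration-effect curves were then fitted and categorized.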
DT40 TDP1 no CPT = qHTS for Inhibitors of human tyrosyl-DNA phosphodiesterase 1 (TDP1): qHTS in cells in absence of CPT; DT40 Tdp1-/- hTDP1 cells, no CPT, ATP luminescence, 48 h; AID 686978, 2013; 420,000 compounds, 15% hits; Potency, µM (top dose mostly 46.2 µM), hits mostly inhibitors; also: nearly all actives have a fitted effect of over 55% in size
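Chicken DT40 Tdp1-/- cells complemented with human TDP1, screened without camptothecin (DMSO vehicle only), 400 cells/well. Compounds pin-transferred, cells incubated at 37 °C for at least 48 hr. Growth read as ATP-dependent luminescence (CellTiter-Glo, 30 min at RT).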
HT1080 IDH1KD tx = qHTS for induction of synthetic lethality in tumor cells producing 2HG: qHTS for the HT-1080-IDH1KD cell line. HT-1080 IDH1 knockdown viability, ATP luminescence, 48 h. Potency, µM (titrated, usually from 46.1 µM), hits mostly cytotoxic. 360,000 compounds, 2% hits. AID 686971, 2013
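Cytotoxicity counter-line: IDH1KD HT-1080, 48 h, CellTiter-Glo. Curves classed by r2, magnitude and activity.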
HepG2 viability = qHTS for Inhibitors of TGF-b: Cytotox Counterscreen | HepG2 CAGA-GFP viability, ATP luminescence, 18 h | AID 588856, 2011 | 410,000 compounds, 0.76% hits | Potency, µM (titrated, usually from 46.1 µM), usual class: cytotoxic
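HepG2 CAGA-GFP cells (1000/well, DMEM with 1% FBS) received compound, then TGF-beta at 500 pg/mL final, and were incubated 18 hours at 37 degrees C. Viability was read by CellTiter-Glo luminescence. Media-only wells were set as complete cell-killing and DMSO as no toxicity.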
TGFb SMAD3 inh = qHTS for Inhibitors of TGF-b; HepG2 CAGA-GFP TGF-b/SMAD3 reporter, GFP fluorescence, 18 h; TGF-beta stimulated, 500 pg/mL final; Potency, µM (doses to about 46.1 µM), hits mostly inhibitors; 410,000 compounds, 1.2% hits; also: nearly all actives have a fitted effect of over 65% in size
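Smad-responsive CAGA-GFP expression was quantified in HEPG2 cells exposed to compounds and 500 pg/mL final TGF-beta for 18 h at 37 degrees C; unstimulated wells defined full inhibition.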
A number is an active result; - = inactive; ? = inconclusive; . = no result given; [ ] = remark or other dose. Calls follow the shape of the dose curve; as a rule, active = well fitted curve in the direction sought with a large enough effect; inconclusive = small, poorly fitted or top-dose-only effect, or another doubt; inactive = no such curve, though single readings can be large; an effect the other way counts as inactive or inconclusive.

SMILES | TDP1 cell CPT | HT1080NT lethal | DT40 TDP1 no CPT | HT1080 IDH1KD tx | HepG2 viability | TGFb SMAD3 inh
CC(=O)Nc1ccc(S(=O)(=O)Nc2ccc3c(c2)OCCO3)cc1 | ? | - | 7.3µM | - | - | -
CCOc1ccc(S(=O)(=O)c2cn(Cc3ccccc3C)c3ccc(OC)cc3c2=O)cc1 | 15µM | . | 12µM | . | - | -
CN(C(=O)c1nc(-c2ccccc2)n(-c2ccccc2)n1)C1CCS(=O)(=O)C1 (centres undefined) | - | ? | - | - | - | -
Nc1nc2c(c(=O)[nH]1)N(C=O)C(CNc1ccc(C(=O)N[C@@H](CCC(=O)O)C(=O)O)cc1)CN2 (some centres undefined) | - | . | - | . | . | .
Cc1cccc(NC(=O)c2sc3nc4c(cc3c2N)CN(C(C)C)CC4)c1 | 21µM | . | ? | . | - | -
Cc1nc(CN2CCN(Cc3nc(C(c4ccccc4)c4ccccc4)no3)CC2)cs1 | 7.31µM | - | 10.3µM | - | - | -
CCNC(=O)C1(C)CCN(C(=O)c2c(F)ccc(C)c2F)C1 (centres undefined) | - | - | - | - | - | -
O=C(Nc1ccccc1)c1ccc(-n2nncc2-c2ccccc2)cc1 | 10µM | . | ? | . | - | -
CC(=O)NC12CC3CC(C1)CC(C(=O)Nc1ccc(C)c(S(=O)(=O)N4CCCCCC4)c1)(C3)C2 | ? | - | ? | - | - | -
CCOC(=O)C(C)Oc1cccc2c(=O)n(CC(=O)NCc3ccccc3)ccc12 (centres undefined) | 0.58µM | 0.52µM | 0.92µM | 0.52µM | - | ?
C=CCN(CC=C)CCOc1ccc2ccccc2c1 | - | - | ? | - | - | -
Cc1cccc(NC(=O)CNC(=O)c2ccc(S(=O)(=O)NCc3ccco3)cc2)c1C | - | - | - | - | - | -
CC(C)c1cc(CN2C(C)COCC2C)cc(C(C)C)c1O (centres undefined) | 21µM | - | ? | - | - | -
CCOc1cc(O)c(-c2[nH]ncc2-c2nc(C)cs2)cc1CC | 23.1µM | - | 20.6µM | - | - | ?
CC(C)(C)OC(=O)N1CCC(c2c(C(=O)NCc3ccco3)cnn2-c2ccc(F)cc2)CC1 | ? | . | ? | . | - | -
CNCCCCOc1ccccc1-c1ccccc1 | 26µM | - | ? | ? | - | ?
Cc1ccc(CNC(=O)CCc2cn(Cc3ccc(C)cc3)c3ccccc23)cc1 | - | . | - | . | - | ?
CCc1nc2ccc(C(=O)N3CCN(C(=O)c4ccco4)CC3)cn2c1N(C)Cc1cccs1 | ? | - | ? | - | - | -
Cc1ccc(N2C(=O)[C@@H]3CSC(c4ccc(C(F)(F)F)cc4)N3C2=O)cc1 (some centres undefined) | - | . | - | . | - | -
COc1ccc2c(c1)C=C(C(=O)NCc1ccc(Cl)cc1)CO2 | ? | - | - | - | - | -
CC1(C)Cc2c(c(N3CCOCC3)nc3sc(C(=O)Nc4cccc(Cl)c4)c(N)c23)CO1 | 18µM | - | ? | - | - | -
CN(C)c1ccc(-c2nn3c(-c4cccnc4)nnc3s2)cc1 | - | - | - | - | - | -
Cn1c(-c2ccc3c(c2)OCO3)cnc1NCc1ccccc1Cl | ? | - | 15µM | - | - | -
Cc1ccc(C(=O)Nc2cccc(-c3nc4ncccc4o3)c2)cc1 | - | - | ? | - | - | -
COc1ccc2ncc3c(-c4ccc(C)c(C)c4)nn(CC(=O)NC4CCCCC4)c3c2c1 | 8.2µM | . | 11.6µM | . | - | -
SMILES | TDP1 cell CPT | HT1080NT lethal | DT40 TDP1 no CPT | HT1080 IDH1KD tx | HepG2 viability | TGFb SMAD3 inh
COc1cccc(OCc2nnc(SCC(=O)NCc3ccco3)n2CCc2ccccc2)c1 | 16µM | - | 23µM | - | - | -
Cc1cccc(-c2cc3nc4c(c(N5CCOCC5)n3n2)CCCC4)c1 | 18µM | ? | 23µM | ? | - | ?
CCCn1c(CCC(=O)O)nc2cc(S(=O)(=O)N3CCCC3)ccc21 | - | - | - | - | - | -
O=C(c1cccc([N+](=O)[O-])c1)N1CCCN(C(=O)c2cccc([N+](=O)[O-])c2)CC1 | - | - | - | - | - | -
COc1ccc(NC(=O)CN2C(=O)CSc3ccc(S(=O)(=O)N(C)C)cc32)cc1OC | - | . | - | . | - | -
COc1ccc(NS(=O)(=O)c2cc([N+](=O)[O-])ccc2N/N=C/c2c(C)[nH]c3ccccc23)cc1 | ? | - | 23µM | - | - | -
COc1cc(CNC(=O)c2sc3ncccc3c2-n2cccc2)cc(OC)c1OC | 18.4µM | . | 10.3µM | . | - | -
Cc1ccc(Cn2cnc3ccccc32)cc1 | 14.6µM | - | 20.6µM | ? | - | -
O=C(Nc1ccc(Cl)cc1)N1CCC(c2nc(-c3ccccc3Cl)no2)CC1 | 23µM | ? | 18µM | ? | - | ?
CC1=CC(C)C2(COC(c3ccc[n+](C)c3)OC2)C(C)C1 (centres undefined) | 5.8µM | - | 3.7µM | - | - | -
CCOC(=O)C1=CCCN(S(=O)(=O)c2ccc(C)cc2)C1 | ? | - | 21µM | - | - | -
CCN(CC)S(=O)(=O)c1ccc(N/N=C/c2ccc(O)cc2O)nc1 | 4.61µM | ? | 5.8µM | ? | - | -
CC(C)CC1C(=O)N(Cc2cn(CCC3OCCO3)nn2)CCS(=O)(=O)N1Cc1ccc(-c2ccc(F)cc2)cc1 (centres undefined) | ? | ? | 23.1µM | ? | - | ?
COCCCN=C(c1ccco1)n1c(=S)nc(-c2ccco2)n(CCCOC)c1=S | 25.9µM | 5.62µM | ? | 7.94µM | - | -
COc1cc(C2C(C#N)=C(N)N(c3sc4c(c3C#N)CCCC4)C3=C2C(=O)CC(C)(C)C3)cc(OC)c1OC (centres undefined) | 21µM | - | 16µM | ? | - | -
Cc1ccccc1NC(=O)c1c(C)oc2ccc(O)c(CN3CCCC(C)C3)c12 (centres undefined) | 10.3µM | . | 20.6µM | . | - | ?
CC(=O)Nc1ccc(NC(=O)COC(=O)c2ccccc2OCc2cccc(Br)c2)cc1 | - | . | - | . | - | -
CCOc1ccc(CNC(=O)c2cnc3sc(N(CC)CC)nn3c2=O)cc1 | ? | . | ? | . | - | -
Cc1ccc(C(=O)NCCN2C3=NC[C@H](Cc4ccc(O)cc4)N3C[C@H]2Cc2ccc(O)cc2)cc1Br | ? | - | 16µM | - | - | -
CN1CCN(C(=O)C2CCN(c3ncc(C(F)(F)F)cc3Cl)CC2)CC1 | ? | - | 20.6µM | - | - | -
